PubChem BioAssay (NCATS)
Values without a mark were called inactive. Records with an inconclusive call do not appear. Where a call stands in place of a potency, no number is given. Calls of active or inactive are those of the source. Calls follow the shape of the dose curve; as a rule, active = well fitted curve in the direction sought with a large enough effect; inconclusive = small, poorly fitted or top-dose-only effect, or another doubt; inactive = no such curve, though single readings can be large; an effect the other way counts as inactive or inconclusive.

Experiments:
[1] = HEK-293 Cancer Cell Toxicity qHTS against the NCATS CANVASS Library (AID 1347355); also: nearly all actives have a fitted effect of over 65% in size; also: potency is read from the fitted curve at half-maximal effect
Summary of the method: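 1000 cells/well, 4 h pre-incubation 37 °C/5% CO2; 11-pnt titration; 72 h; CellTiter-Glo 15 min RT, luminescence.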

[2] = HPAF-II 24hr Apoptosis Induction qHTS against the NCATS CANVASS Library (AID 1347356)
Summary of the method: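 500 HPAF-II cells/well; compounds in 11-pnt qHTS; 24 h, 37 C/5% CO2; Caspase-Glo 3/7 added, 15 min RT dark; luminescence read. Doxorubicin control.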

[3] = HEK293 18hr Apoptosis Induction qHTS against the NCATS CANVASS Library (AID 1347357)
Summary of the method: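 HEK293 cells (500 per well, DMEM with 10% FBS) were treated with natural products, incubated 18 hours at 37 degrees C, then caspase-3/7 activity was read by Caspase-Glo luminescence after 15 min at room temperature.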

[4] = HPAF-II 12hr Apoptosis Induction qHTS against the NCATS CANVASS Library (AID 1347358); also: potency is read from the fitted curve at half-maximal effect
Summary of the method: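 Caspase-Glo 3/7 luminescence (DEVD substrate) reports caspase activity in HPAF-II cells after 12 h compound treatment at 37 degrees C. Compounds were tested in an 11-point series. Doxorubicin served as control.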

[5] = HPAF-II 18hr Apoptosis Induction qHTS against the NCATS CANVASS Library (AID 1347360); also: potency is read from the fitted curve at half-maximal effect
Summary of the method: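 HPAF-II cells (500/well, DMEM + 10% FBS) were exposed to compounds for 18 hours at 37 degrees C. Caspase-3/7 activity was then read by Caspase-Glo 3/7 luminescence after 15 min at room temperature.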

[6] = HEK293 12hr Apoptosis Induction qHTS against the NCATS CANVASS Library (AID 1347361)
Summary of the method: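 Read-out: Caspase-Glo 3/7 luminescence (DEVD substrate), 15 min RT. Preceded by 12 h compound exposure of HEK293, 500 cells/well, 11-pt qHTS titration; doxorubicin titration as control.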

[7] = KB-3-1 Cancer Cell Toxicity qHTS against the NCATS CANVASS Library (AID 1347366); also: nearly all actives have a fitted effect of over 75% in size; also: potency is read from the fitted curve at half-maximal effect
Summary of the method: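 KB-3-1 cells (500 cells/well) in DMEM + 10% FBS were treated with compounds for 72 hr at 37C, 5% CO2. Viability was read as CellTiter-Glo luminescence after 10 minutes at room temperature.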

[8] = qHTS for ATAD5 Agonist screened against the NCATS CANVASS Library (AID 1347367);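 also: luciferase reporter driven by ATAD5 which rises upon DNA damage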
Summary of the method: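 HEK293T cells stably carrying an ATAD5-controlled luciferase reporter (2000 cells/well) attached for 5 hr, then received compounds in an 11-point series for 16hr at 37C. Luminescence was read after a 30 min room-temperature reagent step.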

[9] = G06 Cancer Cell Toxicity qHTS against the NCATS CANVASS Library (AID 1347368); also: nearly all actives have a fitted effect of over 60% in size; also: potency is read from the fitted curve at half-maximal effect
Summary of the method: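 ATP luminescence (CellTiterGlo) readout of cytotoxicity. Canine G06 glioma cells, 500/well, 72 hr incubation at 37C with compounds; bortezomib titration served as control.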

[10] = MCF7 Cancer Cell Toxicity qHTS against the NCATS CANVASS Library (AID 1347369); also: potency is read from the fitted curve at half-maximal effect
Summary of the method: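 MCF7, 500 cells/well; cpds 11-pt qHTS; 72 hr, 37C/5% CO2; CellTiterGlo ATP luminescence.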

[11] = target: Nuclear receptor subfamily 1 group I member 3 (Homo sapiens) (UniProt Q14994); test: qHTS for Constitutive Androstane Receptor (CAR) Agonist screened against the NCATS CANVASS Library (AID 1347373);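 also: every well also contained 1.5 µM PK11195 alongside the test compound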; also: potency is read from the fitted curve at half-maximal effect
Summary of the method: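 Luciferase read-out (ONE-Glo, 30 min RT) of CYP2B6-2.2kb promoter activity in double-stable HepG2-hCAR cells after 24hr compound exposure with 1.5uM PK11195 present; viability measured first by CellTiter-Fluor.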

[12] = 10-beta competent E. coli microbial cell viability qHTS against the NCATS CANVASS Library (AID 1347376); also: series mostly up to about 46 µM
Summary of the method: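 Luminescence from BacTiter-Glo ATP detection served as the viability read-out; bacteria (0.2 OD) had been incubated overnight at 37C with pin-transferred compounds at 11 concentrations.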

[13] = qHTS for H2AX Agonists against the NCATS CANVASS Library (AID 1347378)
Summary of the method: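 CHO-K1 cells were plated overnight at 37C, then exposed to compounds (concentration series, 0.76% DMSO final) for 3 hr at 37C. Lysates received Eu-cryptate anti-pH2AX (S139) and d2 anti-H2AX antibodies; after 24 hr at room temperature, TR-FRET 665/620 nm ratio was read.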

[14] = Inflammasome Signaling qHTS Counterscreen: IL-1-beta AlphaLISA counterscreen against the NCATS CANVASS Library (AID 1347381);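 also: cell-free check with purified IL-1β in medium and no THP-1 cells; series mostly up to about 57 µM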
Summary of the method: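 Here, no cellular stimulation occurs; compounds in an 11-point series meet 4 pg purified IL-1-beta directly. Bead-based AlphaLISA detection follows (1 h acceptor/antibody, then 30 min donor, dark, room temperature), with excitation at 680 nm.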

[15] = qHTS assay for small molecule disruptors of mitochondrial membrane potential screened against the NCATS CANVASS Library (AID 1347389); also: nearly all actives have a fitted effect of over 60% in size; also: potency is read from the fitted curve at half-maximal effect
Summary of the method: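 Red/green fluorescence ratio read-out: J-aggregates ex 540/em 590 nm, monomers ex 490/em 535 nm. HepG2, 1 hr compound treatment, then 30 min Mito-MPS dye at 37C. 11-pt qHTS concentration series.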

[16] = Viability qHTS for inhibitors of the SERCaMP assay screened against the NCATS CANVASS Library (AID 1347400); also: nearly all actives have a fitted effect of over 70% in size; also: potency is read from the fitted curve at half-maximal effect
Summary of the method: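 CellTiter-Glo luminescence readout after 48 h compound exposure (11-pnt qHTS series) of SH-SY5Y-GLuc SERCaMP MJH297 cells seeded at 1000 cells/well; bortezomib positive control.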

[17] = Redox Reaction Profiling qHTS: Assay Interference Panel against the NCATS CANVASS Library (AID 1347401); also: potency is read from the fitted curve at half-maximal effect
Summary of the method: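 Quantitative HTS over an 11-point series was run in HEPES pH 7.3 with 50 mM NaCl, 200 uM DTT and 5 uM resazurin. Initial and 15-min resorufin fluorescence readings were taken.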

[18] = qHTS for ATAD5 Antagonist screened against the NCATS CANVASS Library (AID 1347370); also: nearly all actives have a fitted effect of over 65% in size; also: potency is read from the fitted curve at half-maximal effect
Summary of the method: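 HEK293T-ATAD5 luc reporter, 2000 cells/well; 5hr attach; cpd + 10 uM 5-FUrd; 16hr 37C, 5% CO2. Readouts: CellTiter-Fluor fluorescence (1hr), then Amplite luciferase luminescence (30min RT).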

[19] = qHTS for Activators of p53 Stress Response Pathway screened against the NCATS CANVASS Library (AID 1347388); also: potency is read from the fitted curve at half-maximal effect
Summary of the method: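 p53RE-bla HCT-116 cells (4000/well) were plated 5 h at 37C, exposed to compounds for 16 h at 37C over an 11-point concentration series, then loaded with CCF4 for 2 h at room temperature; 460/530 nm emission ratio read.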

[20] = Secretion counterscreen for inhibitors of the SERCaMP assay screened against the NCATS CANVASS Library (AID 1347390);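 also: light from luciferase secreted into medium read as a measure of general secretion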; also: potency is read from the fitted curve at half-maximal effect
Summary of the method: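 SH-SY5Y cells expressing constitutively secreted GLuc, 1000 cells/well, attached 4 h at 37C, then exposed to compounds (0.001 - 77 uM, 11-pnt series) for 20 h. Coelenterazine added; luminescence read to flag secretory-pathway interferers.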

Sequence of Nuclear receptor subfamily 1 group I member 3 (Homo sapiens) (Q14994 whole entry, looked up): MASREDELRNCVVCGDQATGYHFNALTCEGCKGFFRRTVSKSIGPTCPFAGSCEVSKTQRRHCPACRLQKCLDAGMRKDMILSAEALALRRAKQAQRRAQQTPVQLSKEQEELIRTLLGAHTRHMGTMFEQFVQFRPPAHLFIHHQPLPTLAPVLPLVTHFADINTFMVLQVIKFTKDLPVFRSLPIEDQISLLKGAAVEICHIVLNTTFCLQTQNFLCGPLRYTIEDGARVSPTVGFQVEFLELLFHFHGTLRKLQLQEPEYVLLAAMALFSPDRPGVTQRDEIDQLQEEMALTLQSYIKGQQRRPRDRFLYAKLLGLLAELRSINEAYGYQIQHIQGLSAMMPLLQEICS

SMILES | Potency [1] | outcome [2] | Potency [3] | Potency [4] | Potency [5] | outcome [6] | Potency [7] | Potency [8] | Potency [9] | Potency [10] | Potency [11] | outcome [12] | Potency [13] | outcome [14] | Potency [15] | Potency [16] | Potency [17] | Potency [18] | Potency [19] | Potency [20]
C/C=C(/C)c1cc(O)c(C)c2c1Oc1cc(O)cc(C)c1C(=O)O2 | inactive | inactive | inactive | inactive | inactive | inactive | inactive | inactive | inactive | inactive | inactive | inactive | inactive | inactive | 10.5 µM (active) | inactive | inactive | – | – | –
COC12OC1(C13OC1(OC)C(=O)c1cc4cc(C)oc(=O)c4c(O)c1C3O)C(O)c1c(cc3cc(C)oc(=O)c3c1O)C2=O (centres undefined) | inactive | inactive | inactive | inactive | inactive | inactive | inactive | inactive | inactive | inactive | inactive | inactive | inactive | inactive | inactive | inactive | – | inactive | inactive | inactive
CC(=O)Oc1cc2c(c(OC(C)=O)c1C1CCc3cc(Cl)c(Cl)n31)C(=O)n1c-2cc(Cl)c1Cl (centres undefined) | 16.6 µM (active) | inactive | inactive | inactive | inactive | inactive | 23.5 µM (active) | inactive | 14.8 µM (active) | – | – | inactive | inactive | inactive | 2.09 µM (active) | 42.8 µM (active) | – | – | – | –
CN1CC[C@]2(c3cccc4c3N[C@H]3N(C)CC[C@@]43[C@]34CCN(C)[C@H]3Nc3ccccc34)c3ccccc3N[C@H]12 | 7.43 µM (active) | inactive | inactive | inactive | inactive | inactive | – | inactive | 7.43 µM (active) | 11.7 µM (active) | inactive | inactive | inactive | inactive | inactive | 15.2 µM (active) | inactive | inactive | inactive | 19.3 µM (active)
CC(=O)O[C@H]1c2ccccc2-c2c3c(cc4c2[C@@H]1N(C(C)=O)CC4)OCO3 | – | inactive | inactive | inactive | inactive | inactive | inactive | inactive | inactive | inactive | inactive | inactive | inactive | inactive | inactive | – | inactive | inactive | inactive | inactive
CC(C)[C@]12CC[C@@]3(C)[C@H](C)CC[C@H](O)[C@@]3(CC1)c1cc3c(cc12)[nH]c1ccccc13 | – | inactive | inactive | inactive | inactive | inactive | inactive | inactive | inactive | inactive | inactive | inactive | inactive | inactive | 11.7 µM (active) | inactive | inactive | inactive | inactive | inactive
COc1cc(/C=C/C(=O)OC[C@@H](Cc2ccc(O)c(OC)c2)[C@@H](COC(=O)/C=C/c2ccc(O)c(OC)c2)Cc2ccc(O)c(OC)c2)ccc1O | 11.8 µM (active) | – | – | 11.8 µM (active) | 8.33 µM (active) | – | 20.9 µM (active) | inactive | 14.8 µM (active) | – | inactive | inactive | inactive | inactive | 7.41 µM (active) | – | inactive | 1.48 µM (active) | inactive | 38.4 µM (active)
C[n+]1cc2cc(C(N)=O)[nH]c3c(=N)c(Cl)c(N)c1c23 | inactive | inactive | inactive | inactive | inactive | inactive | inactive | inactive | 5.26 µM (active) | inactive | inactive | inactive | – | inactive | – | 42.8 µM (active) | 1.92 µM (active) | inactive | inactive | inactive
CCC(=O)N[C@@H](C[C@H](C)C(Cl)(Cl)Cl)C(=O)N1C(=O)C=C(OC)[C@@H]1CC(C)C | – | inactive | inactive | inactive | inactive | inactive | inactive | inactive | – | – | inactive | inactive | inactive | inactive | inactive | inactive | inactive | inactive | inactive | inactive
COc1cc2c(cc1OC)[C@@H](c1ccc3c(c1)OCO3)C(C)C(C)C2=O (some centres undefined) | – | inactive | inactive | inactive | inactive | inactive | – | inactive | – | inactive | 18.6 µM (active) | inactive | inactive | inactive | inactive | inactive | inactive | 26.3 µM (active) | inactive | inactive
O[C@H]1c2ccccc2-c2c3c(cc4c2[C@@H]1NCC4)OCO3 | – | inactive | inactive | inactive | inactive | inactive | – | inactive | 16.6 µM (active) | 29.4 µM (active) | inactive | inactive | inactive | – | – | 38.1 µM (active) | 19.2 µM (active) | – | 13.2 µM (active) | –
C/C=C(/C)c1c(Cl)c(OC)c(C)c2c1Oc1c(Cl)c(O)c(Cl)c(C)c1C(=O)O2 | inactive | inactive | inactive | inactive | inactive | inactive | inactive | inactive | inactive | – | inactive | inactive | inactive | inactive | 2.63 µM (active) | inactive | inactive | – | – | inactive
